The panel holds about 83,000 compounds, 20% with a hit somewhere; the sample as a whole holds those more often.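 Compound tested at a single concentration for 48 hours in 96-well plates; a percent growth value below 10 was scored as active.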 Unmarked numbers belong to inactive results. Calls of active or inactive are those of the source.
Tested on: RPMI-8226 leukemia
Assay: NCI-60 one-dose screen, 48 h (100 = growth as untreated, 0 = no growth, -100 = all killed)
Conditions: 10 µM unless noted
Procedure: Growth inhibition of the RPMI-8226 human tumor cell line is measured as a screen for anti-cancer activity. Cells are grown in 96 well plates and exposed to the test compound for 48 hours. Compounds are tested at a single concentration, which is 10^-5 M for most compounds. The reported endpoint is percent growth (GI% or GIPRCNT), where numbers from 0 - 100% represent growth inhibition, and numbers from -100% - 0 represent cell death. For example, a value of 40 represents 60% growth inhibition. A value of 0 means no net growth occurred over the course of the experiment. A value of -40 indicates 40% of cells at the beginning of the experiment died by the end of the experiment. A value of -100 means all cells are dead at the end of the experiment.
NCI-60 Human Tumor Cell Lines Screen was performed using the standard one-dose NCI protocol, which is described in more detail at https://dtp.cancer.gov/discovery_development/nci-60/default.htm.
Compounds with GIPRCNT values below 10 were considered active. Activity score was based on GIPRCNT using the following formula: […]
Score is 0 for GIPRCNT values of 100 or above, 50 for GIPRCNT values of 0, and 100 for GIPRCNT values of -100.

| SMILES | growth |
| --- | --- |
| COc1cc(OC)cc(C2=C3CC[C@@H]4[C@H](CC[C@]5(C)C(=O)CC[C@@H]45)C3=CC3C(O)c4cccnc4N4C(=O)COC234)c1 (stereo not given in full) | 96.2% |
| N#CCSc1nnc2n(Cc3ccccc3)c(=O)c3c4c(sc3n12)CCCC4 | -61.3% (active) |
| CC(C)(C)n1cc(-c2ccnc(NCCNS(=O)(=O)c3cccc(F)c3)c2)c(-c2ccccc2)n1 | 61% |
| COC(=O)/C=C1/SC(=Nc2ccc(C)cc2)N(CCc2c[nH]c3ccc(O)cc23)C1=O | 1.84% (active) |
| Cc1ccc(-c2nn(-c3ccccc3)cc2C=C2C(=O)ON=C2C(C)C)cc1 | -23.1% (active) |
| COc1ccc(-c2nc3c(c(-c4ccccc4)nn3-c3ccccc3)c(-c3ccc(N4CCN(C)CC4)cc3)c2C#N)cc1 | 87.4% |
| O=C1c2c(c3c4ccccc4[nH]c3c3ccc4ccccc4c23)C(=O)N1CCN1CCCCC1 | 9.02% (active) |
| Nc1c(C(=O)Nc2ccccc2Cl)sc2nc3c(cc12)C(O)CCC3 (stereo not given) | 25.2% |
| CCNC(=O)c1[nH]cc(-c2ccccc2)c1-c1cc(OC)c2c(c1OC)OCO2 | 99% |
| CCN1CC(=O)N(/N=C2\C(=O)Nc3ccccc32)C1=S | 96% |
| C=CCn1cc(-c2nc3ccccc3s2)c2cc(-c3ccc4c5c(cccc35)C(=O)N(N)C4=O)ccc21 | 99.3% |
| CCOC(=O)C(=Cc1cccc(Br)c1)C(=O)OCC | 12.9% |
| CNC(=O)c1cc(Oc2ccc3c(c2)sc2nc(-c4cc(OC)c(OC)c(OC)c4)cn23)ccn1 | 21% |
| CC1(C)CC[C@]2(C(=O)O)CC[C@]3(C)C(=CC[C@@H]4[C@@]5(C)C/C(=C/O)C(=O)C(C)(C)[C@@H]5CC[C@]43C)[C@@H]2C1 | 13.2% |
| CCCCN1C(=O)/C(=c2\sc3n(c2=O)C2C(NN=3)N(CC)C(=O)N2CC)c2ccccc21 (stereo not given) | 4.61% (active) |
| C#CCOc1ccc2ncnc(Nc3ccc(NC(=O)CCl)cc3)c2c1 | -16.7% (active) |
| Cc1ccc(Sc2oc(-c3ccc(C)cc3)nc2[P+](c2ccccc2)(c2ccccc2)c2ccccc2)cc1 | -37.6% (active) |
| COc1ccc(C/C(C)=C(/c2ccc(OCCN3CCCCC3)cc2)c2ccc(OC(=O)NCc3ccccc3)cc2)cc1 | -62.3% (active) |
| Nc1c(C(=O)Nc2ccncc2)sc2nc3c(cc12)CCCCCC3 | 64.9% |
| Cc1ccc(/C=C2\CN(C(=O)OC(C)(C)C)C/C(=C\c3ccc(C)cc3)C2=O)cc1 | -25.8% (active) |

| SMILES | growth |
| --- | --- |
| COc1cc2c(c(OC)c1OC)C(=O)CC(c1cccc(NC(=O)c3ccc(Br)cc3)c1)O2 (stereo not given) | -4.85% (active) |
| CCn1c(=S)sc2c(Nc3ccc(F)cc3)nc(-c3cccnc3)nc21 | 88% |
| O=C(CCCCC1CCSS1)Nc1ncnc2n[nH]c(-c3ccc(Oc4ccccc4)cc3)c12 (stereo not given) | 85.4% |
| COc1cc(NC(C)CCCNC(C)C)c2ncccc2c1OC (stereo not given) | 87.7% |
| OCc1cccc(-c2ccc3ncc(-c4nc(NC5CC5)ncc4F)n3c2)c1 | -29.8% (active) |
| COc1cc(-c2cc(-c3cccs3)c(C#N)c(N3CCOCC3)n2)cc(OC)c1OC | 44.2% |
| N#Cc1c(-c2cccs2)cc(-c2cccnc2)[nH]c1=O | 98.6% |
| Cc1nc(N2CCOCC2)sc1S(N)(=O)=O | 102% |
| CC(=O)N1N=C(c2ccc(Nc3nc(Nc4ccc(Cl)cc4)nc(Nc4ccc(Cl)cc4)n3)cc2)CC1c1ccco1 (stereo not given) | 34.5% |
| CCOc1nc(-c2ccccc2)cc2c(O)c(C(=O)NN)[nH]c(=O)c12 | 103% |
| COC(C(=O)[C@@H](O)[C@@H](C)O)[C@@H]1Cc2cc3cc(O[C@H]4C[C@@H](O[C@H]5C[C@@H](O)[C@H](O)C(C)O5)[C@H](O)C(C)O4)c(C)c(O)c3c(O)c2C(=O)[C@H]1O[C@H]1C[C@@H](O[C@H]2C[C@@H](O[C@H]3C[C@@H](O)[C@H](OC)C(C)O3)[C@@H](O)C(C)O2)[C@H](O)C(C)O1 (stereo not given in full) | 0.837% (active) |
| Cn1ccc2c3c(ccc21)CC3=O | 106% |
| CCN1CCN(c2cc(C(=O)Nc3nc(-c4cc(OC)c(OC)c(OC)c4)cs3)cc(C(F)(F)F)c2)CC1 | 56.9% |
| COc1ccc(C(c2cc(OC)c(OC)c(OC)c2)N2CCN(c3ccccc3)CC2)cc1 (stereo not given) | 89.3% |
| S=C1CCSC(=S)N1CCCN1C(=S)CCSC1=S | 3.38% (active) |
| C[C@H](NC(=O)[C@@H](C)N)[C@H](Oc1ccc2c(cnn2-c2ccc(F)cc2)c1)c1ccc2c(c1)OCCO2 | 20.7% |
| CN(C)C1CCN(Cc2ccc(NC(=O)c3cncc(C#Cc4cnc(N)c5ncccc45)c3)cc2C(F)(F)F)CC1 | 60.9% |
| O=C(/C=C/c1cccs1)c1ccc(Cl)nc1 | 4.19% (active) |
| O=C1c2cccc3cccc(c23)C(=O)N1N1C(=O)c2cccc3c(N4CCOCC4)ccc(c23)C1=O | 106% |
| CO[C@]12C=C/C(=C(/C(=O)OCc3cccnc3)C(=O)CCCCCCCC[C@@]3(OC)C=C/C(=C(/C(=O)OCc4cccnc4)C(=O)CCCCCCCC1)O3)O2 | -9.22% (active) |
